Data: the supplement of paper PMC12494721
Counter-ions that a name gives are not always drawn.

System: Escherichia coli IAI1
Test: fold change of Cadaverine concentration vs plate DMSO controls (fold change (ratio)); higher = more amine produced, active = hit call of the paper (significant change in both replicates, either direction)
Conditions: incubation time: 27 h, anaerobic, 37 °C;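 for the amine columns active = adjusted P below 0.05 in both replicates with a change the same way and a mean fold change under 0.8 or over 1.25; inactive = the rest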
Method in brief: (§1)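 Anaerobic mGAM cultures of four gut bacterial strains were grown at 37 °C for 27 h in 80 µL wells, starting at OD 0.1 before 1:1 dilution. Compounds were at 20 µM final (sweeteners 50 µM). Whole cultures were extracted with cold acetonitrile/methanol containing 0.1% formic acid and centrifuged. Amines were quantified by LC–triple-quadrupole MS (dynamic MRM) against external calibration curves and drift-corrected within batch. Each value is the fold change versus plate DMSO controls, averaged over 2 biological replicates.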

Fold change of Cadaverine concentration, inactive:
Oc1c(I)cc(Cl)c2cccnc12 [Clioquinol] (20 µM) 1.09
CCCCC1=NC2(CCCC2)C(=O)N1Cc1ccc(-c2ccccc2-c2nnn[nH]2)cc1 [Irbesartan] (20 µM) 1.01
CCc1ccc(C(=O)C(C)CN2CCCCC2)cc1 (stereo unspecified) [Eperisone Hydrochloride] (20 µM) 0.992
CC(C)OC(=O)C(C)(C)Oc1ccc(C(=O)c2ccc(Cl)cc2)cc1 [Fenofibrate] (20 µM) 1.03
CN1CCCN=C1/C=C/c1cccc(O)c1 [Oxantel pamoate] (20 µM) 1.01
CO/N=C(\C(=O)N[C@@H]1C(=O)N2C(C(=O)[O-])=C(C[n+]3cccc4c3CCC4)CS[C@H]12)c1csc(N)n1 [Cefpirome sulfate] (20 µM) 0.645
C[C@H]1C[C@H]2[C@@H]3CCC4=CC(=O)C=C[C@]4(C)[C@@]3(F)[C@@H](O)C[C@]2(C)[C@@]1(O)C(=O)CO [Betamethasone] (20 µM) 1.04
Cc1cc(NS(=O)(=O)c2ccc(N)cc2)no1 [Sulfamethoxazole] (20 µM) 0.911
Fc1ccc(C(c2ccc(F)cc2)N2CCN(C/C=C/c3ccccc3)CC2)cc1 [Flunarizine dihydrochloride] (20 µM) 0.979
CN1CCN(CCCN2c3ccccc3Sc3ccc(S(=O)(=O)N(C)C)cc32)CC1 [Thioproperazine dimesylate] (20 µM) 0.99
Cn1c(=O)c2nc[nH]c2n(C)c1=O [Theophylline monohydrate] (20 µM) 0.9
COC(=O)C1=C(C)NC(C)=C(C(=O)OC)C1c1ccccc1[N+](=O)[O-] [Nifedipine] (20 µM) 0.955
O=C(NCc1ncc(C(F)(F)F)cc1Cl)c1c(Cl)cccc1Cl (20 µM) 1.01
CC(=O)Oc1ccccc1C(=O)Nc1ncc([N+](=O)[O-])s1 [Nitazoxanide] (20 µM) 1.25
CC(=O)CCCCn1c(=O)c2c(ncn2C)n(C)c1=O [Pentoxifylline] (20 µM) 1.04
CN(C)CCc1c[nH]c2ccc(Cn3cncn3)cc12 [Rizatriptan benzoate] (20 µM) 1.02

Fold change of Cadaverine concentration, active:
CCn1cc(C(=O)O)c(=O)c2cc(F)c(N3CCNC(C)C3)c(F)c21 (stereo unspecified) [Lomefloxacin hydrochloride] (20 µM) 0.166

System: Klebsiella aerogenes DSM 30053
Test: as above
Conditions: incubation time: 27 h, anaerobic, 37 °C
Method in brief: as §1

Fold change of Cadaverine concentration, inactive:
CNC(=C[N+](=O)[O-])NCCSCc1ccc(CN(C)C)o1 [Ranitidine hydrochloride] (20 µM) 1.02
C/C(O)=C(\C#N)C(=O)Nc1ccc(C(F)(F)F)cc1 [Teriflunomide] (20 µM) 0.998
Cc1ccsc1/C=C/C1=NCCCN1C [Morantel tartrate] (20 µM) 1.01
CCCCOCCOCCOCc1cc2c(cc1CCC)OCO2 (20 µM) 1
CC(C)C(=O)Nc1ccc([N+](=O)[O-])c(C(F)(F)F)c1 [Flutamide] (20 µM) 0.981
N=c1nc(N2CCCCC2)cc(N)n1O [Minoxidil] (20 µM) 1.01
C[C@]12CCC3=C4CCC(=O)C=C4CC[C@H]3[C@@H]1CC[C@@]2(O)CC#N [Dienogest] (20 µM) 1
CN(Cc1cnc2nc(N)nc(N)c2n1)c1ccc(C(=O)N[C@@H](CCC(=O)O)C(=O)O)cc1 [Amethopterin] (20 µM) 1.02
NC(=O)C1CO1 (stereo unspecified) [Glycidamide] (20 µM) 1.02
O=C1[C@H]2CCCC[C@H]2C(=O)N1CCCCN1CCN(c2nsc3ccccc23)CC1 [Perospirone hydrochloride] (20 µM) 1.02
C=C1[C@H](CO)[C@@H](O)C[C@@H]1n1cnc2c(=O)[nH]c(N)nc21 [Entecavir] (20 µM) 0.985
O=c1n(CCCN2CCN(c3cccc(Cl)c3)CC2)nc2ccccn12 [Trazodone hydrochloride] (20 µM) 0.99
CC(=O)Nc1nnc(S(N)(=O)=O)s1 [Acetazolamide] (20 µM) 1.11
CCOC(=O)C1=C(C)NC(C)=C(C(=O)OC)C1c1cccc([N+](=O)[O-])c1 (stereo unspecified) [Nitrendipine] (20 µM) 1.01
CCCSS/C(CCO)=C(/C)N(C=O)Cc1cnc(C)nc1N [Prosultiamine] (20 µM) 0.984
CC(C)NCC(O)c1ccc(NS(C)(=O)=O)cc1 (stereo unspecified) [Sotalol hydrochloride] (20 µM) 1.12
NC(=O)OCC(O)COc1ccc(Cl)cc1 (stereo unspecified) [Chlorphensin carbamate] (20 µM) 1.02
C[C@]12CC[C@H]3[C@@H](CCC4=CC(=O)CC[C@@]43C)[C@@H]1CC[C@@H]2C(=O)CO [Deoxycorticosterone] (20 µM) 1.03
OC(CCCN1CCCCC1)(c1ccccc1)c1ccccc1 [Diphenidol hydrochloride] (20 µM) 0.981
Cc1cccc(Nc2ccncc2S(=O)(=O)NC(=O)NC(C)C)c1 [Torsemide] (20 µM) 0.986
CCN(CC)C(=O)Nc1ccc(OCC(O)CNC(C)(C)C)c(C(C)=O)c1 (stereo unspecified) [Celiprolol hydrochloride] (20 µM) 0.988
CC(NCCC(c1ccccc1)c1ccccc1)c1ccccc1 (stereo unspecified) [Fendiline hydrochloride] (20 µM) 0.998
Oc1c(I)cc(Cl)c2cccnc12 [Clioquinol] (20 µM) 0.991
CCCCC1=NC2(CCCC2)C(=O)N1Cc1ccc(-c2ccccc2-c2nnn[nH]2)cc1 [Irbesartan] (20 µM) 0.995
CCc1ccc(C(=O)C(C)CN2CCCCC2)cc1 (stereo unspecified) [Eperisone Hydrochloride] (20 µM) 0.991
CCn1cc(C(=O)O)c(=O)c2cc(F)c(N3CCNC(C)C3)c(F)c21 (stereo unspecified) [Lomefloxacin hydrochloride] (20 µM) 0.981
CC(C)OC(=O)C(C)(C)Oc1ccc(C(=O)c2ccc(Cl)cc2)cc1 [Fenofibrate] (20 µM) 1.01
CN1CCCN=C1/C=C/c1cccc(O)c1 [Oxantel pamoate] (20 µM) 1.01
CO/N=C(\C(=O)N[C@@H]1C(=O)N2C(C(=O)[O-])=C(C[n+]3cccc4c3CCC4)CS[C@H]12)c1csc(N)n1 [Cefpirome sulfate] (20 µM) 1.09
C[C@H]1C[C@H]2[C@@H]3CCC4=CC(=O)C=C[C@]4(C)[C@@]3(F)[C@@H](O)C[C@]2(C)[C@@]1(O)C(=O)CO [Betamethasone] (20 µM) 1.02
Cc1cc(NS(=O)(=O)c2ccc(N)cc2)no1 [Sulfamethoxazole] (20 µM) 1
Fc1ccc(C(c2ccc(F)cc2)N2CCN(C/C=C/c3ccccc3)CC2)cc1 [Flunarizine dihydrochloride] (20 µM) 1.04
CN1CCN(CCCN2c3ccccc3Sc3ccc(S(=O)(=O)N(C)C)cc32)CC1 [Thioproperazine dimesylate] (20 µM) 1.01
Cn1c(=O)c2nc[nH]c2n(C)c1=O [Theophylline monohydrate] (20 µM) 1.02
COC(=O)C1=C(C)NC(C)=C(C(=O)OC)C1c1ccccc1[N+](=O)[O-] [Nifedipine] (20 µM) 1
O=C(NCc1ncc(C(F)(F)F)cc1Cl)c1c(Cl)cccc1Cl (20 µM) 1.01
CC(=O)Oc1ccccc1C(=O)Nc1ncc([N+](=O)[O-])s1 [Nitazoxanide] (20 µM) 1.01
CC(=O)CCCCn1c(=O)c2c(ncn2C)n(C)c1=O [Pentoxifylline] (20 µM) 1.02
CN(C)CCc1c[nH]c2ccc(Cn3cncn3)cc12 [Rizatriptan benzoate] (20 µM) 1.01
